This is a sample that favours compounds with a hit; in the whole collection about 2.1% have one here.
COUP-TFII inh: blocks human COUP-TFII nuclear receptor. P24468. HEK293T NGFI-A luciferase reporter, luminescence. inhibition, % at 8.6 µM. actives 0.7% (n = 370,000);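 active means inhibition above a per-plate cutoff, mean inhibition of test wells between control levels plus 3 SD, cut at about 38% in these data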;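 further: cells cotransfected with COUP-TFII expression vector driving the NGFI-A reporter; 0% = median of COUP-TF2 test wells and 100% = reporter-only cells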
Target sequence (P24468 whole entry, looked up): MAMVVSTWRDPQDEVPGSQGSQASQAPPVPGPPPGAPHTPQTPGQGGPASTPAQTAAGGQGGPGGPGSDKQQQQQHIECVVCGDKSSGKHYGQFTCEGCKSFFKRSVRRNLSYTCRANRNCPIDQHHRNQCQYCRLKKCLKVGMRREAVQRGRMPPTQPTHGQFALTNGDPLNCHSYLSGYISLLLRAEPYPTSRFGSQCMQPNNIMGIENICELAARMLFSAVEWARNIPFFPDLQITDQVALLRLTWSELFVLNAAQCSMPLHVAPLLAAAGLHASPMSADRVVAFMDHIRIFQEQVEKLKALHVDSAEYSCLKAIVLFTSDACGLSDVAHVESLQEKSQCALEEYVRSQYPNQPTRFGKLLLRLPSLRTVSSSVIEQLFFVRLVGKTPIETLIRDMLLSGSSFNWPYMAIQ
Gli-Sufu antag: antagonists of Gli-Sufu signaling. actives 0.74% (n = 340,000). inhibition, % at 5 µM. AID 588413. Sufu-KO-LIGHT fibroblasts, Gli luciferase reporter luminescence;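 active means inhibition above about 55%, limit read from the data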;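 further: 0% = DMSO-treated cells and 100% = wells with medium but no cells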
aDG glyco up: increases alpha dystroglycan glycosylation; Pro5-aDG cells, alpha-DG glycosylation AlphaScreen (IIH6); 0% Pro5, 100% B10-LARGE cell signal; activation, % at 10 µM; actives 0.22% (n = 360,000); AID 624168;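 active means activation of at least 8% versus controls, or a plate z-score of at least 8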;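 further: Pro5 are CHO cells carrying HIG-tagged alpha-DG that lacks glycosylation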
GalR3 antag: blocks the human galanin receptor 3; O60755; HEK293 GalR3-CNG cAMP membrane potential fluorescence; galR3 body fused to GalR1 C-terminus; inhibition, % at 3 µM; actives 0.44% (n = 360,000); AID 651719;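 active means inhibition above the screen-wide average plus 3 SD, cut at about 13% in these data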;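 further: forskolin and galanin both at EC90 stimulate the cells; cAMP rise reported by CNG channel membrane potential dye signal; 0% = forskolin plus galanin with DMSO and 100% = forskolin alone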
Target sequence (O60755 1-299 limits assumed): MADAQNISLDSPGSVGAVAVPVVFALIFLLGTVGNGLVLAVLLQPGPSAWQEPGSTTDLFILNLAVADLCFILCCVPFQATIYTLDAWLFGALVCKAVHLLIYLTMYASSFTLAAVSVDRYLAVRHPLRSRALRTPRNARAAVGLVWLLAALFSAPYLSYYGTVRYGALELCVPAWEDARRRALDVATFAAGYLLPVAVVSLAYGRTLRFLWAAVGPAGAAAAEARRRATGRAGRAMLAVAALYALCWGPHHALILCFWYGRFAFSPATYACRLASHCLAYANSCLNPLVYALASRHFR
HIV Env fusion: inhibitors of HIV Env-mediated cell fusion; AID 651610; inhibition, % at 12.3 µM; actives 1.1% (n = 360,000); HeLa-JRFL Env/CEM21 cell fusion, luciferase;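 active means mean replicate inhibition score of at least 50 and every replicate individually at or above 50; inconclusive means only one of the two criteria met; inactive means mean below 50 and not all replicates reaching 50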;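 further: 0% = plate neutral controls and 100% = maraviroc near 300 nM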
GalR3 antag conf: GalR3 (human) antagonism, confirmation; shares compounds with GalR3 antag; HEK293 GalR3 CNG cAMP biosensor, membrane potential fluorescence; galR3 fused to GalR1 carboxy tail; challenged with forskolin and galanin at EC90; inhibition, % at 3 µM; actives 59% (n = 1,600); AID 652245;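 active means inhibition above the primary screen's cutoff, the mean inhibition of all screened compounds plus 3 SD, cut at about 13% in these data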;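 further: 0% = forskolin plus galanin and 100% = forskolin alone with DMSO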
HEK-CNG parental: acts as nonspecific agonist in parental HEK-CNG cells; shares compounds with GalR3 antag; HEK293-CNG parental cells, cAMP membrane potential fluorescence; normalised: DMSO wells 0%, forskolin wells 100%; activation, % at 3 µM; actives 10% (n = 1,600); AID 652268; in the data active means activation above about 1.3%
* = called active by the depositor; [ ] = another dose, or the depositor's remark.

How did CCN1C(=O)[C@H]2[C@@H](c3ccc(C)cc3)N3C(=O)N(c4ccc(C)cc4)C(=O)[C@@]3(CC)[C@H]2C1=O do in these assays?
COUP-TFII inh: 0.2; Gli-Sufu antag: -12.4; aDG glyco up: 0.2; GalR3 antag: -1.9; HIV Env fusion: 1.0

What do the screens show for `CCNC(=O)c1cc2c(c(-c3cccc(-c4cccc(F)c4)c3)n1)[C@H](CCO)N([S@@](=O)C(C)(C)C)C2`?
HIV Env fusion: -6.8[16.7 µM]

How did Cc1ccc(S(=O)(=O)N(C)C[C@@H]2Oc3ccc(NS(=O)(=O)c4ccc(Cl)cc4)cc3C(=O)N([C@H](C)CO)C[C@H]2C)cc1 do in these assays?
HIV Env fusion: 18.7[16.7 µM]

Results for CCc1nc2ccc(C(=O)Nc3ccc4c(c3)OCC(=O)N4)cn2c1N(CC)CCOC ?
COUP-TFII inh: -27.9; aDG glyco up: -0.1; GalR3 antag: 15.3*; HIV Env fusion: -7.1; GalR3 antag conf: 11.2; HEK-CNG parental: 0.2

What do the screens show for `CC1CC(C)CN(C(=O)CSCC(=O)O)C1` (configuration not stated)?
COUP-TFII inh: -8.2; Gli-Sufu antag: 7.7; aDG glyco up: 0.0; GalR3 antag: 13.3*; HIV Env fusion: -5.4; GalR3 antag conf: -2.0; HEK-CNG parental: 0.1

Results for CCNC(=O)C[C@H]1CC[C@@H]2[C@@H](COc3ccc(NC(=O)c4cc(C)on4)cc3C(=O)N2C)O1 ?
HIV Env fusion: -1.4[16.7 µM]

What do the screens show for `C[C@@H]1CCCCO[C@@H](CN(C)C(=O)c2ccccc2)[C@H](C)CN([C@H](C)CO)C(=O)c2cc(NC(=O)c3ccncc3)ccc2O1`?
HIV Env fusion: -25.1[16.7 µM]

Results for O=C(CSc1nccc(=O)[nH]1)Nc1cccc(S(=O)(=O)N2CCOCC2)c1 ?
COUP-TFII inh: -1.8; Gli-Sufu antag: -2.5; aDG glyco up: 0.1; GalR3 antag: 30.6*; HIV Env fusion: -52.8; GalR3 antag conf: 6.4; HEK-CNG parental: 0.2

How did CCOc1cc(C(C(=O)NCC2CCCO2)N(C(=O)Cn2nnc3ccccc32)c2ccccc2C(C)=O)ccc1O (configuration not stated) do in these assays?
COUP-TFII inh: -8.8; Gli-Sufu antag: 3.7; aDG glyco up: 0.0; GalR3 antag: 15.3*; HIV Env fusion: -5.4; GalR3 antag conf: 13.8*; HEK-CNG parental: 0.2

What do the screens show for `CC(C)NC(=O)N(C)C[C@@H]1Oc2ncc(-c3ccc(C(=O)N(C)C)cc3)cc2C(=O)N([C@H](C)CO)C[C@@H]1C`?
HIV Env fusion: -27.2[16.7 µM]

How did C[C@@H]1CN([C@H](C)CO)C(=O)c2cc(NC(=O)Nc3ccc4c(c3)OCO4)ccc2O[C@H]1CN(C)Cc1ccc(C(F)(F)F)cc1 do in these assays?
HIV Env fusion: 15.7[16.7 µM]

How did C[C@@H]1CN([C@H](C)CO)C(=O)c2cc(C#Cc3ccccc3F)cnc2O[C@@H]1CN(C)S(C)(=O)=O do in these assays?
HIV Env fusion: 24.0[16.7 µM]

How did COc1ccc(C2CC(c3ccc4ccccc4c3)=NN2C(=O)CN2CCC(C(N)=O)CC2)cc1 (configuration not stated) do in these assays?
COUP-TFII inh: -11.5; Gli-Sufu antag: -14.1; aDG glyco up: 0.3; GalR3 antag: 14.0*; HIV Env fusion: -18.2; GalR3 antag conf: -1.9; HEK-CNG parental: 3.0*

How did Nc1ncnc2c1ncn2[C@@H]1O[C@H](C(=O)NS(=O)(=O)c2ccccc2[N+](=O)[O-])[C@@H](O)[C@H]1O do in these assays?
COUP-TFII inh: -18.2; aDG glyco up: -0.3; GalR3 antag: 38.6*; HIV Env fusion: inconclusive; GalR3 antag conf: 27.4*; HEK-CNG parental: 0.3

What do the screens show for `Cn1c(=O)c2c(ncn2Cc2ccc(Cl)cc2)n(C)c1=O`?
COUP-TFII inh: 18.4; Gli-Sufu antag: 1.1; aDG glyco up: 0.8; GalR3 antag: 15.2*; HIV Env fusion: 12.8; GalR3 antag conf: 0.2; HEK-CNG parental: 0.0

What do the screens show for `C[C@H](CO)N1C[C@H](C)[C@H](CN(C)CC2CCCCC2)Oc2c(NC(=O)Nc3ccc4c(c3)OCO4)cccc2C1=O`?
HIV Env fusion: -105.0[16.7 µM]

What do the screens show for `C[C@H](CO)N1C[C@H](C)[C@H](CN(C)Cc2ccc3c(c2)OCO3)Oc2ccc(NS(=O)(=O)c3ccccc3)cc2C1=O`?
HIV Env fusion: 8.9[16.7 µM]

Results for CCCCCC(=O)NNC(=S)NC(C)=O ?
COUP-TFII inh: -17.3; Gli-Sufu antag: -4.8; aDG glyco up: 0.2; GalR3 antag: 12.9*; HIV Env fusion: -3.4; GalR3 antag conf: 1.7; HEK-CNG parental: 0.0

Results for C[C@H](CO)N1C[C@H](C)[C@@H](CN(C)S(C)(=O)=O)OCCCC[C@H](C)Oc2ccc(NC(=O)NC3CCCCC3)cc2C1=O ?
HIV Env fusion: -2.1[16.7 µM]

What do the screens show for `O=C(CCN1C(=O)/C(=C/c2ccccc2F)SC1=S)NCCCN1CCOCC1`?
COUP-TFII inh: -6.8; Gli-Sufu antag: -26.4; aDG glyco up: 0.1; GalR3 antag: -9.5; HIV Env fusion: -21.0

What do the screens show for `CC(NCC1COc2ccccc2O1)C(=O)NCc1ccccc1` (configuration not stated)?
COUP-TFII inh: 7.1; Gli-Sufu antag: -13.2; aDG glyco up: 0.1; GalR3 antag: 12.7*; HIV Env fusion: 11.5; GalR3 antag conf: 6.6; HEK-CNG parental: 0.3

What do the screens show for `COc1ccc(C(=O)N/N=C/c2cc3ccccc3[nH]c2=O)cc1`?
COUP-TFII inh: -4.3; Gli-Sufu antag: 2.3; aDG glyco up: 0.0; HIV Env fusion: -9.5; GalR3 antag conf: 60.2*; HEK-CNG parental: -0.2

How did COc1ccc2c(Cl)c(-c3nnc(SCC(N)=O)n3C)sc2c1 do in these assays?
COUP-TFII inh: 9.0; Gli-Sufu antag: -2.8; aDG glyco up: 1.4; GalR3 antag: 0.5; HIV Env fusion: -1.3

What do the screens show for `Cc1nc(C)c(C(=O)N2CCCC(C(=O)c3ccc4ccccc4c3)C2)s1` (configuration not stated)?
COUP-TFII inh: 4.9; Gli-Sufu antag: -6.4; aDG glyco up: 0.2; GalR3 antag: 1.2; HIV Env fusion: 3.7

How did COc1ccc(CNC(=O)c2cnn3c(C(F)F)cc(C)nc23)cc1OC do in these assays?
COUP-TFII inh: 26.2; Gli-Sufu antag: 2.9; aDG glyco up: 0.2; GalR3 antag: 14.6*; HIV Env fusion: 5.8; GalR3 antag conf: 20.3*; HEK-CNG parental: 0.2

How did O=C(C[C@H]1C[C@H]2c3cc(NS(=O)(=O)c4ccc(F)cc4)ccc3O[C@H]2[C@@H](CO)O1)NCc1ccccn1 do in these assays?
HIV Env fusion: -4.4[16.7 µM]

How did C[C@H](CO)N1C[C@H](C)[C@H](CN(C)Cc2ccccn2)Oc2ncc(C3=CCCC3)cc2C1=O do in these assays?
HIV Env fusion: -4.4[16.7 µM]

From PubChem BioAssay
